# In all, about 13,000 compounds went through this assay and about 3,200 (25%) showed an effect of 50% or more. The list shows a part of the results.
# System: P. falciparum stage V gametocytes
# Set-up: BacTiter-Glo ATP luminescence viability of purified stage V gametocytes in 384-well plates, per cent inhibition versus DMSO
# Settings: 48 h, 5 µM; inhibitor
row,SMILES,% Inhibition
1,COc1ccc2nccc([C@@H](O)CN3CCC(NC(=O)c4cccc(-c5cc(C)no5)c4)CC3)c2c1 [TCMDC-141133],-80.32%
2,O=S(=O)(NCCN1CCCC1)c1ccc(-c2cccc(CNC3Cc4ccccc4C3)c2)s1 [TCMDC-132217],90.5%
3,CCOC(=O)c1cccc(NC(=O)Nc2cccc(-c3ncc(OCCCN)c4c3nc(-c3nonc3N)n4CC)c2)c1 [TCMDC-136205],109.2%
4,COc1ccccc1C(=O)Nc1ccc(Nc2nc(C)cc(N3CCOCC3)n2)cc1 [TCMDC-124706],21.35%
5,C=CCNC(=O)C(C)c1ccc2cc(OC)ccc2c1 (centres unmarked) [TCMDC-132021],24.74%
6,CNC(=O)c1ccc(/C=C/C(=O)N2CCc3ccc(-c4ccccc4)cc3C2c2cccc(C(F)(F)F)c2)cc1 (centres unmarked) [TCMDC-138253],-22.09%
7,Nc1ncc(-c2ccc(F)cc2)cc1-c1nc2ccc(Cl)cc2[nH]1 [TCMDC-138810],-32.19%
8,Cc1cc(NCCC(=O)Nc2ccccc2)nc(NCc2ccccc2C)n1 [TCMDC-134901],2.536%
9,Cc1nc2nc(N)nc(N)c2c(C)c1Cc1cccs1 [TCMDC-137642],-3.344%
10,CC1=C(C(=O)Nc2ccc(Cl)cc2)C(c2ccncc2)n2nc(C(F)(F)F)nc2N1 (centres unmarked) [TCMDC-124419],-9.933%
11,Cc1noc(C)c1-c1cccc(CNCc2cccc(-c3cccc(-c4nc5cc(C(F)(F)F)ccc5[nH]4)c3)c2)c1.O=C(O)C(F)(F)F [TCMDC-133053],-28.51%
12,Cc1c(C(=O)C2CC2CN2CCC(N3CCCCC3)CC2)sc2ccccc12 (centres unmarked) [TCMDC-132576],19.76%
13,NCC1CCCN1Cc1ccc(-c2ccc(-c3nc4ccc(C(F)(F)F)cc4[nH]3)cc2)cc1 (centres unmarked) [TCMDC-132995],50.61%
14,c1ccc(C2CCC(N3CCC(N4CCCC4)CC3)CC2)cc1 (centres unmarked) [TCMDC-124349],3.112%
15,O=C(NC1CCN(Cc2ccccc2)CC1)c1cccc(Nc2nc(-c3ccccc3)cs2)c1 [TCMDC-136774],0.9462%
16,CC(C)Nc1cc(C(=O)N[C@@H](Cc2ccccc2)[C@H](O)CNC2CCCCC2)cc(N2CCCCS2(=O)=O)c1 [TCMDC-135203],21.45%
17,CC(=O)CSC(C=Cc1ccc(N(C)C)cc1)=Nc1ccccc1 [TCMDC-137558],-4.21%
18,CN1CCC(NCCS(=O)(=O)c2cccc(Nc3ccc(-c4cccc(F)c4)cn3)c2)CC1 [TCMDC-134370],8.325%
19,CC(Cc1ccc(-c2nc3ccccc3[nH]2)cc1)NCC(O)c1cccc(C(F)(F)F)c1 (centres unmarked) [TCMDC-131524],-16.53%
20,COc1ccccc1N1CCN(CCCCNC(=O)c2ccc(NC(=O)c3cc4ccccc4o3)cc2)CC1 [TCMDC-138115],-10.75%
21,Cc1[nH]c(C)c(-c2ccc(C(F)(F)F)cc2)c(=O)c1Br [TCMDC-137429],90.2%
22,CN1CCN(c2ccnc3ccc(NC(=O)Nc4ccc(-c5ccccc5)cc4)cc23)CC1 [TCMDC-139320],-2.633%

row,SMILES,% Inhibition
1,CC(=O)N(Cc1cccc(-c2cccc(CNCCc3ccccc3)c2)c1)C1CCN(Cc2ccccc2)CC1 [TCMDC-140527],98.23%
2,COC(=O)CN(C(=O)/C=C/c1ccc(Cl)c(Cl)c1)C1CCC(CN2CCC(c3c[nH]c4ccccc34)CC2)CC1 (centres unmarked) [TCMDC-140320],0.7085%
3,O=C(Nc1cccc(C(F)(F)F)c1)c1cccc2[nH]c(C(F)(F)F)nc12 [TCMDC-141579],65%
4,Nc1nc(N)c2c(ccc3c2ccn3Cc2ccc(-c3ccccc3)cc2)n1 [TCMDC-137813],115.8%
5,COc1ccc(OC)c(NC(=O)C2c3ccccc3C(=O)N(CC(C)C)C2c2cccs2)c1 (centres unmarked) [TCMDC-124759],26.61%
6,N#Cc1ccc2c(c1)CCN(CCC1CCC(NC(=O)/C=C/c3ccc4[nH]ccc4c3)CC1)CC2 (centres unmarked) [TCMDC-139666],5.34%
7,OC(CNCc1ccccc1Oc1ccccc1)c1cc(Br)cs1 (stereo not drawn) [TCMDC-141369],34.47%
8,COc1cccc2cc(C(=O)N[C@@H](CC(C)C)C(=O)N[C@H](C=NNC(=O)OC(C)(C)C)Cc3ccccc3)oc12 [TCMDC-136073],-20.59%
9,CS(=O)(=O)Nc1cccc(-c2cnc3[nH]cc(-c4ccc(CN)cc4)c3c2)c1 [TCMDC-136218],33.32%
10,O=C(Nc1ccc(C(=O)Oc2ccc(-c3ccccc3)cc2)cc1)N[C@@H](Cc1ccc(O)cc1)C(=O)NC1CCN(Cc2ccc(O)cc2)C1 (some centres unmarked) [TCMDC-135361],-42.48%
11,CN1CCC(N2CCN(Cc3ccc(-c4ccc(-c5nc6ccc(F)cc6[nH]5)s4)cc3)CC2)CC1 [TCMDC-133859],93.67%
12,COc1cc2c(Nc3cccc(NC(=O)c4ccccc4)c3)ncnc2cc1OCCCN1CCOCC1 [TCMDC-135174],18.79%
13,O=C(NC1CCCCN(Cc2ccccc2O)C1)c1ccc(Cl)c(Cl)c1 (stereo not drawn) [TCMDC-141736],-19.06%
14,COc1ccc(CCn2c(=N)c(C(=O)NCc3cccnc3)cc3c(=O)n4cccc(C)c4nc32)cc1 [TCMDC-124470],92%
15,CCOc1cc(C(=O)NCCc2ccc(Cl)c(Cl)c2)ccc1-c1nc2ccc(Cl)cc2[nH]1 [TCMDC-140905],-12.3%
16,COc1cccc(-c2cnc(N)c(-c3nc4ccc(F)cc4[nH]3)c2)c1 [TCMDC-138791],-6.276%
17,CCCCN(CCCC)C(=NC(=N)NCc1ccc(Cl)c(Cl)c1)NCCCCCCNC(=NC(=N)NCc1ccc(Cl)c(Cl)c1)N(CCCC)CCCC [TCMDC-131821],116.7%
18,COc1cccc(-c2nc(Nc3ccncc3)c3ncn(C)c3n2)c1 [TCMDC-141275],49.52%
19,O=C(Nc1cccc(CN2CCN(C(=O)c3cccc(F)c3)CC2)c1)c1cccs1 [TCMDC-136330],79.41%
20,COc1cc2nc(NCCN3CCOCC3)n3nc(-c4ccccc4)nc3c2cc1OC [TCMDC-124407],-12.35%
21,Cc1nc2nc(N)nc(N)c2c(C)c1Cc1cccc(C#N)c1 [TCMDC-137646],-13.13%
22,CCCCCCOc1ccc(C(=O)NCCCC2CCCN(CCCCCNC(=O)C=Cc3ccc(Cl)c(Cl)c3)C2)cc1 (stereo not drawn) [TCMDC-139581],50.48%

# From publication PMC4552634, “A New Set of Chemical Starting Points with Plasmodium falciparum Transmission-Blocking Potential for Antimalarial Drug Discovery” (PLoS ONE, 2015)
